About 83,000 compounds went through this panel and 20% of them were active in at least one assay; those are over-represented in the sample as a whole.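 Cell lines were cultured in 96-well plates, exposed to a single compound concentration, and assessed for percent growth 48 hours later.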 A number with no mark means an inactive call. Activity calls are given as the source filed them. The calls were made as follows: active = growth percent below 10; inactive = the rest.

The results in this text go back to PubChem BioAssay (NCI).

Test systems include HCT-15 colon; HT29 colon; SNB-75 CNS; SNB-19 CNS; U251 CNS; PC-3 prostate; SK-MEL-5 melanoma; UACC-62 melanoma; SK-MEL-28 melanoma; SK-MEL-2 melanoma; EKVX NSCLC; SN12C renal; UO-31 renal; TK-10 renal; ACHN renal; CAKI-1 renal; A498 renal; CCRF-CEM leukemia; MOLT-4 leukemia.
Common to all, as to assay: NCI-60 one-dose screen, 48 h (100 = growth as untreated, 0 = no growth, -100 = all killed)
Conditions in all cases: 10 µM unless noted

As to `CCOC(=O)COc1c(OC)c(OC)cc2oc(-c3cccc(C(=O)Nc4ccc(Cl)cc4)c3)cc(=O)c12`, the growth in the assay with HCT-15 colon was 21.5%; in the assay on HT29 colon, 22.9%; with SNB-75 CNS, 34.6%; in the assay on SNB-19 CNS, 62.3%; in the assay with U251 CNS, 39.9%; with PC-3 prostate, 41.1%. Also, the growth in the assay on SK-MEL-5 melanoma was 22.3%; in the assay with UACC-62 melanoma, 55.1%; with SK-MEL-28 melanoma it was 68.6%; in the assay with SK-MEL-2 melanoma it was 71.3%; with EKVX NSCLC, 62.5%; with SN12C renal, 58.3%. In addition, the growth with UO-31 renal was 28.1%; in the assay on TK-10 renal, 87.7%; in the assay on ACHN renal, 73.1%; in the assay on CAKI-1 renal it was 48.4%; in the assay on A498 renal it was 82.7%; with CCRF-CEM leukemia, 31.1%. Besides, the growth in the assay on MOLT-4 leukemia was 19.8%.

Consider `O=C(/C=C/Nc1ccc(Cl)cc1)c1ccc2c(c1)Nc1ccccc1S2`, for which the growth was 67.1% in the assay on HCT-15 colon; 28.7% in the assay on HT29 colon; -24.4% (active) in the assay on SNB-75 CNS; 9.53% (active) in the assay with SNB-19 CNS; 31.5% in the assay with U251 CNS; 29.8% in the assay on PC-3 prostate. Further, the growth in the assay on SK-MEL-5 melanoma is 71.3%; in the assay with UACC-62 melanoma, 32%; in the assay on SK-MEL-28 melanoma it was 65.9%; with SK-MEL-2 melanoma it was 55.1%; in the assay with EKVX NSCLC it was 55.8%; with SN12C renal, 61.8%. The growth with UO-31 renal was 36.1%; with TK-10 renal it was 72%; with ACHN renal, 30.7%; with CAKI-1 renal, 38.3%; in the assay on A498 renal it was 108%; in the assay with CCRF-CEM leukemia, 81.1%. Besides, in the assay with MOLT-4 leukemia, the growth was 66.2%.

As to `CCOP(=O)(OCCCl)c1nc(-c2ccc(C)cc2)oc1NCc1ccccc1` (configuration not stated), the growth in the assay on HCT-15 colon was 57.6%; in the assay on HT29 colon, 81.7%; with SNB-75 CNS it was 69.9%; in the assay on SNB-19 CNS, 65.8%; in the assay on U251 CNS, 74.6%; with PC-3 prostate, 44.4%. The growth was 84.8% in the assay with SK-MEL-5 melanoma; 60.4% in the assay with UACC-62 melanoma; 108% in the assay with SK-MEL-28 melanoma; 87% with SK-MEL-2 melanoma; 67.2% with EKVX NSCLC; 70.4% in the assay on SN12C renal. Besides, the growth with UO-31 renal was 52.5%; in the assay on TK-10 renal, 100%; with ACHN renal, 80%; with CAKI-1 renal, 49.5%; in the assay on A498 renal, 99.3%; in the assay with CCRF-CEM leukemia it was 72.4%. The growth with MOLT-4 leukemia was 43.6%.

On to `CC(=O)Nc1ccc(-n2cnc3cc(-c4ccc(O)cc4)ccc32)cc1C(F)(F)F`, for which the growth in the assay with HCT-15 colon was 16.1%; with HT29 colon, 26.3%; in the assay with SNB-75 CNS, 8.79% (active); in the assay on SNB-19 CNS, 27.8%; with U251 CNS it was 18%; in the assay on PC-3 prostate it was 44.8%. The growth in the assay with SK-MEL-5 melanoma is 5.35% (active); in the assay with UACC-62 melanoma it was 21.1%; with SK-MEL-28 melanoma, 20.5%; with SK-MEL-2 melanoma, 17.4%; in the assay with EKVX NSCLC, 27.3%; in the assay with SN12C renal, 15.6%. Besides, the growth is 10.3% in the assay on UO-31 renal; 33% in the assay with TK-10 renal; 6.32% (active) in the assay on ACHN renal; 28.6% in the assay on CAKI-1 renal; 57.1% with A498 renal; 40.5% in the assay with CCRF-CEM leukemia. Also, in the assay on MOLT-4 leukemia, the growth is 29.6%.

Turning to `CC(=O)Nc1ccc(C(=O)NC(=S)Nc2ccc(S(N)(=O)=O)cc2)cc1`, the growth in the assay on HCT-15 colon was 106%; in the assay with HT29 colon, 92.6%; in the assay with SNB-75 CNS, 78.1%; in the assay on SNB-19 CNS, 98.4%; with U251 CNS, 94.2%; in the assay on PC-3 prostate, 97.9%. Besides, the growth was 88.3% with SK-MEL-5 melanoma; 86.9% in the assay with UACC-62 melanoma; 97% with SK-MEL-28 melanoma; 97.1% in the assay with SK-MEL-2 melanoma; 90.1% with EKVX NSCLC; 91.7% in the assay with SN12C renal. The growth with UO-31 renal is 80.7%; with TK-10 renal, 89.1%; in the assay with ACHN renal, 102%; in the assay with CAKI-1 renal, 87.9%; with A498 renal, 104%; with CCRF-CEM leukemia, 100%. The growth with MOLT-4 leukemia was 111%.

For `S=C(Nc1ccccc1)Nc1ccc(OCc2nc3ccccc3[nH]2)cc1`, the growth is 29.5% with HCT-15 colon; 25.4% with HT29 colon; 27.4% in the assay with SNB-75 CNS; 39.8% in the assay on SNB-19 CNS; 34.5% in the assay with U251 CNS; 42% in the assay with PC-3 prostate. The growth in the assay with SK-MEL-5 melanoma is 49.1%; in the assay on UACC-62 melanoma, 33.6%; in the assay with SK-MEL-28 melanoma, 61.6%; with SK-MEL-2 melanoma it was 24.6%; with EKVX NSCLC it was 46.3%; in the assay with SN12C renal, 47.1%. The growth was 30.4% in the assay on UO-31 renal; 72.3% with TK-10 renal; 24.6% with ACHN renal; 18.9% in the assay with CAKI-1 renal; 72.1% with A498 renal; 28.9% in the assay with CCRF-CEM leukemia. Besides, the growth with MOLT-4 leukemia was 19.8%.

Turning to `COc1cc(C2CC(c3cc(OC)c(OC)c(OC)c3)=NN2c2ccccc2)ccc1OCc1ccc(C)cc1` (configuration not stated), the growth in the assay on HCT-15 colon is 86.2%; with HT29 colon it was 85.7%; with SNB-75 CNS, 84.1%; in the assay on SNB-19 CNS it was 91.7%; in the assay on U251 CNS it was 96.7%; with PC-3 prostate it was 92.9%. Further, the growth is 92.3% in the assay on SK-MEL-5 melanoma; 78.8% with UACC-62 melanoma; 103% in the assay on SK-MEL-28 melanoma; 88.1% in the assay with SK-MEL-2 melanoma; 94.1% with EKVX NSCLC; 95.1% in the assay on SN12C renal. The growth was 84.8% in the assay with UO-31 renal; 118% with TK-10 renal; 99.6% in the assay with ACHN renal; 77.8% in the assay on CAKI-1 renal; 102% with A498 renal; 106% in the assay with CCRF-CEM leukemia. Also, the growth with MOLT-4 leukemia is 91.6%.

With `CC(=O)Oc1ccc(/C=C/C(=O)N[C@@H](Cc2ccccc2)C(O)C(=O)NCc2ccccc2)cc1OC(C)=O` (some centres not stated), the growth in the assay with HCT-15 colon was 78.1%; in the assay with HT29 colon, 113%; with SNB-75 CNS it was 61.3%; with SNB-19 CNS, 83.5%; in the assay with U251 CNS, 73.8%; with PC-3 prostate, 76.9%. The growth in the assay on SK-MEL-5 melanoma is 81.8%; in the assay with UACC-62 melanoma, 96.1%; in the assay on SK-MEL-28 melanoma, 88.4%; with SK-MEL-2 melanoma, 110%; in the assay on EKVX NSCLC it was 90.6%; with SN12C renal, 90.8%. The growth with UO-31 renal is 38.8%; in the assay with TK-10 renal it was 76.9%; in the assay with ACHN renal it was 85.5%; with CAKI-1 renal, 71.3%; with A498 renal, 115%; with CCRF-CEM leukemia, 44.9%. Also, in the assay with MOLT-4 leukemia, the growth is 55.5%.
